Screening data deposited in PubChem by National Center for Advancing Translational Sciences (NCATS).
PLK1 PBD inh – blocks phosphopeptide binding to human PLK1 polo-box domain; Potency, µM, for the others: max response, negative = inhibition, actives largely listed as inhibitors; AID 720504; 2.8% of 360,000 active; P53350; Plk1 PBD binding of FITC phosphopeptide, fluorescence polarization; further: series mostly up to about 57 µM; nearly all actives have a fitted effect of over 65% in size
ALDH1A1 block – inhibitors of human aldehyde dehydrogenase 1A1; Potency, µM (top dose mostly 75.3 µM), for the others: top-dose activity, negative = inhibition, hits mostly inhibitors; AID 1030; 7.3% of 220,000 active; Purified ALDH1A1, NADH fluorescence, propionaldehyde substrate; active means well fitted inhibition curve with a large enough effect, not every such curve was filed as active; inconclusive means small, poorly fitted or top-dose-only effect, or another doubt; inactive means no such curve, though single readings can be large or run the other way;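 further: plate controls were no enzyme wells and a reference inhibitor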
RORgamma inh – blocks mouse ROR gamma transcriptional activity; P51450; Drosophila S2 Gal4-RORgamma UAS-luciferase reporter, 20 h; Potency, µM (doses to about 53.6 µM), without a hit: at the top dose activity change, negative = inhibition, most hits filed as inhibitors; 5.4% of 310,000 active; AID 2551; further: nearly all actives have a fitted effect of over 60% in size
Target sequence (P51450 whole entry, looked up, the tested form may be a part): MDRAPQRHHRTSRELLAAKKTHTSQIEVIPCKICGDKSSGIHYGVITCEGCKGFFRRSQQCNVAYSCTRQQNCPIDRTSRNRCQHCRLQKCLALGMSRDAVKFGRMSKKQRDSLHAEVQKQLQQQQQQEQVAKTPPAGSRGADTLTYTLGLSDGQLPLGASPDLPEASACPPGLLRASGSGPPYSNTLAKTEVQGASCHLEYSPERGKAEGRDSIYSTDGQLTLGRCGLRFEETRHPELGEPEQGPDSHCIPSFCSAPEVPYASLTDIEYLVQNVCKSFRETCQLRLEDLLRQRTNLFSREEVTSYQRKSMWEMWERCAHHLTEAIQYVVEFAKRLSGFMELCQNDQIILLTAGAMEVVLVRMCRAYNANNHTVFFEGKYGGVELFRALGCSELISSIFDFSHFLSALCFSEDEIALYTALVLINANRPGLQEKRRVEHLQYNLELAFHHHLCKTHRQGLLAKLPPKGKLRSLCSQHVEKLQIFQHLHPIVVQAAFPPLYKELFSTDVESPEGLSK
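Luciferase reporter read in Schneider cells carrying Gal4-RORγ (mouse) and UAS-Photinus luciferase; cells given compound 1 h before 700 uM copper sulfate induction, then incubated 20 h at ambient temperature.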
VP16 counter – counter-screen for ROR gamma inhibitors: Gal4-VP16 reporter. Drosophila S2 Gal4-VP16 UAS-luciferase, luminescence, 20 h. Potency, µM (titrated, usually from 53.6 µM), for the others: at the highest dose activity, negative = inhibition, hits mostly inhibitors. 3.5% of 310,000 active. AID 2546;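 further: Gal4-VP16 expression switched on by copper sulfate through the metallothionein promoter; nearly all actives have a fitted effect of over 50% in size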
Sfp PPTase inh – blocks B. subtilis Sfp PPTase activity; Biochemical Sfp PPTase activity, qHTS; Potency, µM, for inactives: largest response in the series, negative = inhibition, actives largely listed as inhibitors; 3.5% of 310,000 active;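 further: the enzyme is Sfp with the accession as filed and its product quenches rhodamine fluorescence; 0% = enzyme reaction without inhibitor and -100% = no enzyme wells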
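Fluorescence-quenching assay: 15 nM Sfp-PPTase preincubated 15 min at room temperature with compound, then 5 uM rhodamine-CoA and 12.5 uM BHQ-2-labelled YbbR peptide added. Fluorescence (ex 525/em 598 nm) read at start and after 30 min; difference gives rate.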
Active calls of the source: *; ? = inconclusive; / = not tested or not shown; [ ] = another dose, or the depositor's remark. An excerpt weighted towards active compounds, which were near 12% of everything screened. Unless noted, the call rests on the fitted dose curve; in most records, active means well fitted curve in the direction sought with a large enough effect; inconclusive means small, poorly fitted or top-dose-only effect, or another doubt; inactive means no such curve, though single readings can be large; an effect the other way counts as inactive or inconclusive. Unless noted, on the % scale 0 is the no-effect control and ±100 the full control effect; potency means the concentration at half of the fitted maximal effect.

SMILES	PLK1 PBD inh	ALDH1A1 block	RORgamma inh	VP16 counter	Sfp PPTase inh
COc1c(-c2coc3cc4c(cc3c2=O)CC(OC(C)=O)C(C)(C)O4)ccc2c1C=CC(C)(C)O2 (centres undefined)	/	-4.3%	2.51µM*	1.26µM*	-10.6%
N=C1SC(c2ccccc2)C(=O)N1c1ncc(Cc2ccccc2Cl)s1 (centres undefined)	?	9.2%	1.41µM*	1.26µM*	-1.9%
Cn1c2nc(=O)[nH]c(=O)c-2cc2ccccc21	-1.1%	/	/	/	/
Nc1nc(N)c2c(ccc3c2ccn3Cc2cccc([N+](=O)[O-])c2)n1	2.1%	/	/	/	/
CC(C)(C)CC(C)(C)N1CNC(=S)NC1	-9.1%	?	10µM*	?	7.9%
CN1CC=C2C(C#N)=C(N)C(C#N)(C#N)[C@H](c3cccs3)[C@H]2C1	21.2µM*	?	39.9%	-6.8%	7.0%
O=C(O)/C=C/C(=O)Nc1ccccc1C(=O)OCC(=O)c1ccc2c(c1)OCCO2	-4.5%	?	7.94µM*	8.91µM*	4.8%
CN1CCc2nc(N)nc(-c3nc(N)nc4c3CN(C)CC4)c2C1	/	2.7%[13.5 µM]	/	/	/
CC1(C(=O)NCc2cccc3ccccc23)CCN1Cc1cccc2c1OCO2 (centres undefined)	4.6%	/	/	/	/
CCn1c(-c2sc(-c3ccccc3)nc2C)n[nH]c1=S	-21.8%	-0.8%	3.55µM*	?	-20.2%
Cc1ccc(C(=O)N2CCN(Cc3ccccc3)CC2)o1	-11.5%	/	7.4%	-2.6%	-0.9%
Cc1ccc(C2CC(c3ccc(F)cc3)Nc3nc(N)nn32)cc1 (centres undefined)	26.7µM*	2.7%	3.5%	-9.0%	-0.6%
CCCCOc1ccc(N(CC(=O)NC2CCCCC2)C(=O)c2snc(C(N)=O)c2N)cc1	33.6µM*	/	-22.8%	?	-4.1%
CCOc1ccc(/C=N/NC(=O)CC(=O)NCc2ccccc2)cc1	-20.4%	-1.8%	-2.0%	-19.1%	10.4%
COc1ccccc1NC(=O)c1sc2nc(-c3ccco3)ccc2c1N	?	?	1.7%	11.8%	-23.5%
C/C(CC(=O)Nc1ccc2c(c1)OCO2)=N\NC(=O)C(c1ccccc1)c1ccccc1	-0.9%	3.16µM*	15.8µM*	?	-14.1%
Cc1nc(-c2ccccc2)sc1-c1ccn[nH]1	-17.7%	?	-42.6%	?	10.1%
COc1ccc(-c2ccc(/C=C3/C(=N)N4C(C)=CSC4=NC3=O)o2)c([N+](=O)[O-])c1	-5.5%	0.2%	11.2µM*	?	12.8%
O=C(COc1ccc([N+](=O)[O-])cc1)Nc1ccc(NC(=O)c2ccccc2)cc1	-2.1%	/	-0.8%	0.4%	-3.7%
CCNc1ncc2nc(-c3ccccc3)c(=O)n(C3CC3)c2n1	/	?	-6.1%	-4.7%	2.8%
OC1(c2cccnc2)CCN(Cc2nnnn2Cc2ccccc2)CC1	2.2%	15.8µM*	11.3%	-0.6%[10 µM]	15.0%
CCc1cccc(C)c1NC(=O)COC(=O)CNS(=O)(=O)/C=C/c1ccccc1	4.0%	?	1.6%	-16.9%	-7.3%
COc1cccc(N2CCN(C(=S)Nc3ccccc3OC)CC2)c1	-2.4%	/	-15.1%	5.8%	6.2%
C=C(C1=CCN(S(=O)C(C)(C)C)[C@@H]1CCO)c1ccccc1 (some centres undefined)	-10.7%	/	/	/	/
O=C(Oc1ccc(C(=S)N2CCOCC2)cc1Br)c1cc(Cl)ccc1Cl	?	2.7%	-4.5%	-1.3%	6.0%
SMILES	PLK1 PBD inh	ALDH1A1 block	RORgamma inh	VP16 counter	Sfp PPTase inh
Cc1nc(N2CCOCC2)c2cc(-c3ccccc3)sc2n1	-13.8%	?	9.7%	-2.5%	?
Clc1ccc(-c2nnc3sc(Cc4cccs4)nn23)cc1	-9.2%	22.4µM*	3.7%	-2.1%	-26.1%
Cc1ccc(/C=N/c2sc3c(c2C#N)CCC3)s1	-10.6%	25.1µM*	10.9%	-8.5%	-7.0%
CCOC(=O)c1sc(=S)n(-c2ccc3c(c2)OCO3)c1N	13.4µM*	10µM*	?	?	28.2µM*
O=C1N=C(N2CCCC2)CN1c1ccccc1	-5.2%	1.6%	-6.1%	-6.9%	7.5%
Cc1ccc(C)n1-c1sc2c(c1C#N)CCC(C)C2 (centres undefined)	?	25.1µM*	2.3%	1.2%	-5.3%
CCNC(=S)N(CCc1c(C)[nH]c2ccc(C)cc12)Cc1cccs1	-2.2%	?	7.08µM*	?	27.1%
Cc1ccc(-c2nn(-c3cccc(F)c3)cc2CNCc2cccnc2)o1	-4.3%	?	17.0%	-2.6%	-2.9%
